Screens deposited in PubChem by National Center for Advancing Translational Sciences (NCATS).
An excerpt weighted towards active compounds, which were near 5.2% of everything screened.
Tau fluor counter: counter-screen for tau fibril formation inhibitors | tau K18 P301L Alexa594 fluorescence, heparin fibrillization | Potency, µM (top dose mostly 57.7 µM) | AID 1463 | hit rate 0.93% among 280,000; note: nearly all actives have a fitted effect of over 55% in size
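Human tau K18 P301L (15 uM unlabeled, 0.24 uM Alexa 594-labeled) in 100 mM sodium acetate pH 7 with 20 uM heparin, 6 hr at 37 C. ThT 30 uM added, 1 hr ambient; Alexa 594 FP and total fluorescence read at 555/632 nm.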
Tau ThT inhib: inhibitors of human tau fibril formation, thioflavin T binding; P10636; Potency, µM (titrated, usually from 57.4 µM), most hits filed as inhibitors; recombinant tau K18 P301L (four-repeat tau fragment), heparin-induced fibrillization, ThT fluorescence; AID 1460; hit rate 2.1% among 270,000; note: nearly all actives have a fitted effect of over 55% in size
Target sequence (P10636 561-689 P618L limits assumed): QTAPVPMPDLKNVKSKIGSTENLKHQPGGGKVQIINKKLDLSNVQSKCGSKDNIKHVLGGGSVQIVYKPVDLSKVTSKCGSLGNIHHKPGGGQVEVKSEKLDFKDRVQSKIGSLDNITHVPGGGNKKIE
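Aggregation was driven by heparin (20 uM final) acting on recombinant tau […] bearing P301L in 100 mM sodium acetate pH 7; fibrils were detected with Thioflavin T.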
Tau fibril FP: blocks human tau fibril formation measured by polarization; hit rate 0.39% among 280,000; Potency, µM (highest dose often 57.7 µM), most hits filed as inhibitors; AID 1468; K18 P301L tau heparin fibrillization, Alexa594 FP, 6 h; note: nearly all actives have a fitted effect of over 55% in size
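K18 P301L tau (15 uM unlabeled/0.24 uM Alexa 594-labeled, final) + compound + heparin 20 uM final; 100 mM NaOAc pH 7; 6 hr 37 C; ThT 30 uM final added, 1 hr RT; FP ex 555/em 632 nm.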
Coupling enz: coupling enzyme interference in Giardia aldolase counter-screen. coupling enzyme system counterscreen, AmpLite Red fluorescence. activity change, negative = inhibition, % at 58.2 µM, hits read low. hit rate 0.67% among 290,000. AID 2472; in the data active = activity change below about -30%
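Fluorescence at 525 nm excitation and 598 nm emission measured inhibition of the coupled detection system without aldolase. Compounds (at 57.5 uM final) were preincubated 10 min at room temperature with coupling enzyme reagent before a 20 min substrate/AmpLite Red step.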
Sfp inh: Sfp phosphopantetheinyl transferase inhibition | hit rate 3.5% among 310,000 | Potency, µM, actives largely listed as inhibitors | Biochemical Sfp PPTase activity, qHTS | AID 1490;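 note: the enzyme is Sfp with the accession as filed and its product quenches rhodamine fluorescence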
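Reaction rates are the 30-min fluorescence difference (ex 525, em 598 nm) in wells containing 15 nM Sfp, 5 uM rhodamine-CoA and 12.5 uM BHQ-2-YbbR at pH 7.6 with 10 mM MgCl2.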
Each line names hits and unclear results; the compound was inactive in the other large screens; ! = a repeat was not active; [ ] = remark or other dose. Unless noted, calls come from the whole dose curve; as a rule, active = well fitted curve in the direction sought with a large enough effect; inconclusive = small, poorly fitted or top-dose-only effect, or another doubt; inactive = no such curve, though single readings can be large; an effect the other way counts as inactive or inconclusive.

CC1CCCCN1C(=O)Cn1c(=O)n(-c2ccc(Cl)cc2)c(=O)c2c3c(sc21)CCC3 (centres undefined)	none (no result: Coupling enz, Sfp inh)
CN(Cc1ccco1)c1ncnc2ccc(-c3ccc4c(c3)OCO4)cc12	Sfp inh 45µM
NC(=S)NNc1cccc2cccnc12	Tau fluor counter inconclusive, Tau ThT inhib 3.5µM, Tau fibril FP 7.9µM, Coupling enz -36, Sfp inh 3.2µM
Cc1ccc(S(=O)(=O)Nc2ccc3nc(-c4ccc(F)cc4)oc3c2)cc1	Tau fluor counter inconclusive, Tau fibril FP inconclusive (no result: Coupling enz, Sfp inh)
Cc1nnc(NC(=O)CC(NC(=O)C(F)(F)F)c2ccccc2)s1 (centres undefined)	none
Cc1cc(NS(=O)(=O)c2ccc(C(C)C)cc2)no1	none (no result: Tau fluor counter, Tau ThT inhib, Tau fibril FP)
CCN(c1ccccc1)S(=O)(=O)c1nnc(NC(=O)c2ccccc2OC)s1	Tau ThT inhib 3.16µM
Cc1ccc(C)c(S(=O)(=O)/N=C2\C=C(NS(=O)(=O)c3ccccc3)C(=O)c3ccccc32)c1	Coupling enz -50 (no result: Tau fluor counter, Tau ThT inhib, Tau fibril FP)
COc1cccc2sc(NN)nc12	Tau fluor counter 28µM[quencher], Tau ThT inhib inconclusive, Tau fibril FP inconclusive, Sfp inh 50µM
O=C(Cc1cc(=O)[nH][nH]1)N/N=C/c1c(F)cccc1Cl	Tau ThT inhib inconclusive, Tau fibril FP inconclusive
CCCCC1=CC2=C(c3ccco3)C(=O)C(C)(OC(=O)c3ccc(OC)cc3)C(=O)C2=CN1CC1CC1 (centres undefined)	Tau fluor counter inconclusive, Tau ThT inhib 16µM!
N#Cc1cc2c(nc1SCc1cccnc1)CCCCC2	Sfp inh 79.4µM
COc1ccc(NC(=O)C2CCC(CNS(=O)(=O)c3ccc4c(c3)C(C)(C)C(=O)N4C)CC2)cc1 (centres undefined)	none (no result: Coupling enz, Sfp inh)
CC(/C=C/c1ccco1)=N\NC(=O)c1cccnc1	Tau ThT inhib 28.2µM, Tau fibril FP inconclusive, Sfp inh 56.2µM
Cc1cc(=O)[nH]c2nnc(SCc3c(F)cccc3Cl)n12	none (no result: Coupling enz, Sfp inh)
S=C(NCc1ccncc1)Nc1ccc(Br)cc1Cl	none (no result: Tau fluor counter, Tau ThT inhib, Tau fibril FP, Coupling enz)
CSc1nc(N(C)NC(=O)c2ccc(Cl)cc2)c2ccccc2n1	Sfp inh 50.1µM
CCCCCOCC1CC(C/C(C)=N/Nc2nc(-c3ccccc3)cs2)C(=O)O1 (centres undefined)	Tau fluor counter inconclusive, Tau ThT inhib inconclusive, Sfp inh 70.8µM
CC1(C)CC2C1CCC1(C)OC2(C)CCC1O (centres undefined)	none
CC(=O)OC1CC[C@]2(C)C(CC(OC(C)=O)[C@@]3(C)C4=CC(=O)OC(c5ccoc5)[C@]4(C)CCC23)C1(C)C (some centres undefined)	Tau ThT inhib inconclusive
COc1cccc(C2C=C(Nc3ccccc3)C(=O)N2c2ccccc2)c1 (centres undefined)	Sfp inh 63µM
Nc1c(S(=O)(=O)c2cccc(Cl)c2)c2nc3ccccc3nc2n1/N=C/c1ccc(O)c(O)c1	Tau fluor counter 5.62µM[quencher], Tau ThT inhib inconclusive, Tau fibril FP inconclusive
COc1ccc(COc2cc(-c3cccc(OC)c3)nc3ccc(NC(=O)c4ccc(Cl)cc4)cc23)cc1	Tau fibril FP 20µM
Cc1cc(Nc2ccccc2)nn1C(=O)c1ccc(Br)cc1	Tau fluor counter 7.94µM[quencher]
CC(C)C(NS(=O)(=O)c1ccc2c(c1)oc(=O)n2C)C(=O)NCc1ccccc1 (centres undefined)	none (no result: Coupling enz, Sfp inh)
Cc1cc(NC(=O)CN(C)S(=O)(=O)c2ccc3c(c2)CCCC(=O)N3)ccc1Br	none (no result: Coupling enz, Sfp inh)
CCc1nc(SCC(=O)c2ccc3c(c2)OCCO3)c2ccccc2n1	Tau ThT inhib inconclusive, Sfp inh 50µM
Cc1ccc(/C=C/C(=O)NCCc2cccc(Cl)c2)o1	Sfp inh 20µM (no result: Tau fluor counter, Tau ThT inhib, Tau fibril FP)
COc1ccccc1NC(=S)N/N=C1\CC(C)(C)Oc2ccc(O)cc21	Tau fluor counter inconclusive, Tau ThT inhib inconclusive, Tau fibril FP inconclusive
CC(Nc1oc(-c2ccc(COc3ccccc3)o2)nc1C#N)c1ccccc1 (centres undefined)	Tau fluor counter inconclusive (no result: Coupling enz, Sfp inh)
COc1ccc(Cl)cc1C(=O)Nc1ccc(NC(C)=O)cc1	none
CC(C)c1cccc2nc3c(c([Si](C)(C)C)c12)Cn1c-3cccc1=O	Tau ThT inhib inconclusive, Sfp inh inconclusive
Cc1ccc(-c2nnc3sc(C4COc5ccccc5O4)nn23)cc1 (centres undefined)	none
O=C(COC(=O)[C@H](Cc1c[nH]c2ccccc12)NC(=O)c1ccc(Cl)cc1)Nc1ccc2c(c1)OCO2	Tau fluor counter 8.91µM[quencher], Tau ThT inhib inconclusive
O=C(/C=C/c1ccco1)Nc1ccc(C(=O)N2CCOCC2)cc1	none
Cn1nc(C(=O)N2CCN(c3ccc(F)cc3)CC2)c2c1-c1ccccc1SC2	Tau fluor counter 7.1µM[quencher] (no result: Coupling enz, Sfp inh)
Cc1ccc(-c2nnc3ccccc3c2C(=O)Nc2ccc(C)c(F)c2)cc1	none (no result: Coupling enz, Sfp inh)
Cc1ccc(S(=O)(=O)NCl)cc1	Sfp inh 5.62µM (no result: Tau fluor counter, Tau ThT inhib, Tau fibril FP, Coupling enz)
CCOC(=O)C1CCc2sc(N)c(C#N)c21 (centres undefined)	Sfp inh 50µM
Cc1ccc(OCc2nn3c(-c4ccco4)nnc3s2)cc1	Tau ThT inhib inconclusive
O=C1/C(=C/c2cccc([N+](=O)[O-])c2)CCc2ccccc21	Tau fluor counter inconclusive, Tau ThT inhib 25.1µM
N=C1S/C(=C\c2ccco2)C(=O)N1c1ccc2c(c1)OCO2	Tau fluor counter inconclusive, Tau ThT inhib 16µM, Sfp inh inconclusive
COc1ccc(NC(=O)c2sc3nc4c(c(-c5ccc(OC)cc5)c3c2N)C(=O)CC(C)(C)C4)cc1	Tau fluor counter inconclusive (no result: Coupling enz, Sfp inh)
COc1cccc(C2=C(C(C)=O)Sc3nncn3N2C(C)=O)c1	Tau ThT inhib inconclusive, Tau fibril FP inconclusive (no result: Coupling enz, Sfp inh)
